# Measured values reported in PubChem BioAssay (NCATS).
# Results filed as inconclusive are left out. The source holds several records for some structures; these can differ, active in one and inactive in another. Values without a mark were called inactive. Activity calls are given as the source filed them. Unless noted, calls follow the shape of the dose curve; as a rule, active = well fitted curve in the direction sought with a large enough effect; inconclusive = small, poorly fitted or top-dose-only effect, or another doubt; inactive = no such curve, though single readings can be large; an effect the other way counts as inactive or inconclusive.
# Tests used:
# [1] = Cell Viability - LYMP2-001 (AID 921);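 also: potency is read from the fitted curve at half-maximal effect; cells exposed to compound for 24 h at 37 °C; nearly all actives have a fitted effect of over 70% in size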
# In short: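 qHTS, 1536-well; lymphoblastoid cells, 24 hr compound, 37 C; ATP by CellTiter-Glo, 30 min RT; luminescence; Hill-fit AC50.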
# [2] = Cell Viability - LYMP2-009 (AID 968);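 also: potency is read from the fitted curve at half-maximal effect; cells exposed to compound for 24 h at 37 °C; nearly all actives have a fitted effect of over 55% in size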
# [3] = Cell Viability - LYMP2-011 (AID 969); also: potency is read from the fitted curve at half-maximal effect; nearly all actives have a fitted effect of over 60% in size
# In short: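 Acute toxicity is scored as a concentration-dependent drop in intracellular ATP of a human lymphoblastoid line after 24 hr treatment. Values are AC50s modeled with the Hill equation.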
# [4] = Cell Viability - LYMP2-013 (AID 970);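 also: potency is read from the fitted curve at half-maximal effect; cells exposed to compound for 24 h at 37 °C; nearly all actives have a fitted effect of over 55% in size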
# In short: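 Acute toxicity was measured in human lymphoblastoid cells (2500/well) exposed to compound titrations for 24 hr, with ATP luminescence (CellTiter-Glo) as read-out and AC50 fitted by Hill equation.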
# [5] = Cell Viability - LYMP2-015 (AID 971); also: potency is read from the fitted curve at half-maximal effect; nearly all actives have a fitted effect of over 55% in size
# In short: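 Acute toxicity was scored as a concentration-dependent drop in intracellular ATP in lymphoblastoid cells after 24 hr compound exposure in complete medium. Detection used CellTiter-Glo luciferase luminescence.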
# [6] = Cell Viability - LYMP2-017 (AID 972);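 also: potency is read from the fitted curve at half-maximal effect; cells exposed to compound for 24 hours at 37 °C; nearly all actives have a fitted effect of over 55% in size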
# In short: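 Steps: plate 2500 lymphoblastoid cells per well; incubate 5 hr at 37 C; add compound across a concentration series and incubate 24 hr at 37 C; add CellTiter-Glo and read luminescence after 30 min at room temperature; fit Hill curves for AC50.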
# [7] = Cell Viability - LYMP2-019 (AID 973)
# In short: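 Cells plated at 2500/well and allowed 5 hr at 37 C before compound addition. After 24 hr incubation, CellTiter-Glo reagent was added, plates sat 30 min at room temperature, and luminescence was recorded.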
# [8] = Cell Viability - LYMP2-021 (AID 974)
# In short: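 Concentration-response cytotoxicity in a human lymphoblastoid line: 24 hr treatment at 37 C in complete culture medium, tetraoctylammonium bromide as positive control, luminescent ATP quantitation as viability measure.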
# [9] = Cell Viability - LYMP2-023 (AID 975)
# In short: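 Concentration-dependent drop in intracellular ATP measures acute cytotoxicity in a human lymphoblastoid line treated for 24 hours in complete culture medium. AC50 values are taken from Hill-equation fits of qHTS data.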
# [10] = Cell Viability - LYMP2-025 (AID 976);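 also: potency is read from the fitted curve at half-maximal effect; cells exposed to compound for 24 h at 37 °C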
# In short: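 In qHTS format, LYMP2-025 lymphoblastoid cells in complete culture medium received compound for 24 hr; ATP-based CellTiter-Glo signal gave viability, with AC50 derived by Hill equation.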
# [11] = Cell Viability - LYMP2-002 (AID 977);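 also: potency is read from the fitted curve at half-maximal effect; compound exposure lasted 24 h at 37 °C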
# In short: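 Cytotoxicity is scored as concentration-dependent loss of cellular ATP in a human lymphoblastoid line after 24 hr compound treatment at 37 C. AC50 is obtained by modelling concentration-response data with the Hill equation.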
# [12] = Cell Viability - LYMP2-006 (AID 978); also: potency is read from the fitted curve at half-maximal effect; nearly all actives have a fitted effect of over 60% in size
# In short: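 Concentration-dependent loss of intracellular ATP in a human lymphoblastoid line after 24 hr treatment at 37 C was measured by CellTiter-Glo luminescence, with AC50 values obtained from standard Hill-equation modelling.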
# [13] = Cell Viability - LYMP2-007 (AID 979);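 also: potency is read from the fitted curve at half-maximal effect; cells exposed to compound for 24 h before reading; nearly all actives have a fitted effect of over 60% in size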
# In short: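 Acute toxicity is scored as a concentration-dependent fall in intracellular ATP in human lymphoblastoid cells treated 24 hr at 37 C, measured by luciferase luminescence; Hill-equation modelling yields AC50.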
# [14] = Cell Viability - LYMP2-008 (AID 980); also: potency is read from the fitted curve at half-maximal effect; nearly all actives have a fitted effect of over 60% in size
# In short: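 Acute cytotoxicity is scored as concentration-dependent loss of cellular ATP in a human lymphoblastoid line after 24 hr treatment at 37 C. ATP is quantified by luciferase luminescence.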
# [15] = Cell Viability - LYMP2-012 (AID 982)
# [16] = Cell Viability - LYMP2-014 (AID 983);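 also: potency is read from the fitted curve at half-maximal effect; cells exposed to compound for 24 h at 37 °C; nearly all actives have a fitted effect of over 50% in size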
# In short: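 Decrease in intracellular ATP after 24 hr treatment at 37 C, measured by luciferase luminescence, indicated cytotoxicity. Concentration-response data were fitted with the standard Hill equation to give AC50.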
# [17] = Cell Viability - LYMP2-016 (AID 984)
# In short: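 Acute toxicity in a Coriell human lymphoblastoid line is scored as loss of intracellular ATP over 24 h of treatment in complete medium. CellTiter-Glo signal is fitted across concentrations with the Hill equation to give AC50.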
# [18] = Cell Viability - LYMP2-018 (AID 985);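 also: potency is read from the fitted curve at half-maximal effect; compound exposure lasted 24 hr at 37 °C; nearly all actives have a fitted effect of over 50% in size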
# In short: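 Acute cytotoxicity is scored as a concentration-dependent drop in intracellular ATP after 24 hr exposure of the lymphoblastoid line in complete culture medium, measured by luciferase luminescence. Potency is expressed as AC50 from Hill modelling.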
# [19] = Cell Viability - LYMP2-020 (AID 986)
# In short: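 Acute cytotoxicity in a human lymphoblastoid line is scored as a concentration-dependent fall in cellular ATP after 24 hr at 37 C in complete medium. The positive control is tetraoctylammonium bromide, and potency is given as Hill-fit AC50.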
# [20] = Cell Viability - LYMP2-022 (AID 987)
# In short: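 Acute toxicity in a human lymphoblastoid line is scored as decreased intracellular ATP after 24 hr compound treatment at 37 C. ATP is measured by CellTiter-Glo luminescence; curves are fitted with the Hill equation to give AC50.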
# [21] = Cell Viability - LYMP2-024 (AID 988)
# In short: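 Acute toxicity is measured as concentration-dependent loss of intracellular ATP in a human lymphoblastoid line treated 24 hours at 37 C. Luciferase luminescence quantifies ATP; AC50 values come from standard Hill-equation modelling.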
# [22] = Cell Viability - LYMP2-026 (AID 989);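 also: potency is read from the fitted curve at half-maximal effect; cells exposed to compound for 24 h at 37 °C; nearly all actives have a fitted effect of over 50% in size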
# In short: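 Concentration-dependent loss of intracellular ATP in human lymphoblastoid cells after 24 hr at 37 C, quantified by luciferase luminescence. AC50 derived from standard Hill equation.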
# [23] = target: Glucocorticoid receptor (Homo sapiens) (UniProt P04150); experiment: qHTS assay for small molecule antagonists of glucocorticoid receptor signaling (AID 588533; active = well fitted inhibition curve with a large enough effect in the signal ratio, with a control signal flat, not every such curve was filed as active; the % refers to the signal ratio;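 also: cells stimulated with 2 nM dexamethasone as agonist; % is scaled to controls: 0 for no effect and ±100 for the full control effect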)
# In short: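 Antagonist-mode qHTS: compound titrations added to GRE-bla HeLa cells, then dexamethasone 2 nM final; 18 h, 37 C. CCF4 FRET fluorescence normalized to dexamethasone and DMSO; IC50 from Hill fit.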
# [24] = target: Peroxisome proliferator-activated receptor delta (Homo sapiens) (UniProt Q03181); experiment: qHTS assay for small molecule agonists of peroxisome proliferator-activated receptor delta signaling (AID 588534; calls by dose curve;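 also: 0% = DMSO basal wells and 100% = positive control agonist at 10 µM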)
# In short: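 Reporter cells were plated and held 5 hrs at 37 C before compounds were added. After 18 hrs at 37 C, CCF4 dye was loaded for 2 hrs at RT and fluorescence measured.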
# [25] = target: Voltage-gated inwardly rectifying potassium channel KCNH2 (Homo sapiens) (UniProt Q12809); experiment: qHTS Assay for Small Molecule Inhibitors of the Human hERG Channel Activity (AID 588834);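 also: potency is read from the fitted curve at half-maximal effect; lower thallium flux fluorescence means stronger hERG block; nearly all actives have a fitted effect of over 50% in size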
# In short: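 Measured: FluxOR fluorescence after thallium stimulation in U2OS cells transduced with hERG by baculovirus. Compounds pre-incubated around 10 min; medium Opti-MEM with 2% FCS. AC50 from Hill equation.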
# [26] = qHTS assay for small molecule agonists of the antioxidant response element (ARE) signaling pathway (AID 651741; active = well fitted activation curve with a large enough effect in the signal ratio; the % refers to the signal ratio; also: % of control where 0% means no effect)
# In short: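 Seeding 2,000 ARE-bla HepG2 cells per well preceded a 5 h incubation at 37 C/5% CO2 and a 16 h compound exposure at 37 C. Beta-lactamase reporter activity was then quantified by fluorescence after 2 h with LiveBLAzer B/G FRET substrate.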
# [27] = qHTS assay for small molecule activators of the p53 signaling pathway (AID 651743; active = well fitted activation curve with a large enough effect in the signal ratio, not every such curve was filed as active; the % refers to the signal ratio; also: series mostly up to about 92 µM; % of control where 0% means no effect); details: HCT-116 p53RE-bla, beta-lactamase FRET ratio, 16 h; activation: hits give high values
# In short: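 Screen for p53 pathway agonists uses stably transfected p53RE-bla HCT-116 cells, 4,000 per well, treated 16 h at 37 C with compounds in DMSO.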
# [28] = qHTS assay to identify small molecules that stimulate interleukin-8 (IL-8) secretion (AID 651758; active = well fitted activation curve with a large enough effect in the signal ratio; the % refers to the signal ratio; also: potency is read from the fitted curve at half-maximal effect)
# In short: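 Secreted IL-8 measured by TR-FRET sandwich (cryptate and XL665 antibodies) from THP-1 cells exposed to compound overnight (16 hrs, 37 C).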
# [29] = target: Nuclear receptor ROR-gamma (Homo sapiens) (UniProt P51449); experiment: qHTS assay for small molecule antagonists of the retinoid-related orphan receptor gamma (ROR-gamma) signaling pathway (AID 651802)
# In short: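 Antagonism is scored as a fall in luminescence from a RORE-luciferase reporter in CHO cells expressing ROR under a TET-inducible promoter, measured 16hr after doxycycline induction in the presence of compound.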
# [30] = qHTS assay for small molecule antagonists of the retinoid-related orphan receptor gamma (ROR-gamma) signaling pathway - cell viability counter screen (AID 720652; active = well fitted curve in the direction sought with a large enough effect in the repeat runs; an effect the other way counts as inactive or inconclusive;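 also: potency is read from the fitted curve at half-maximal effect; compound exposure lasted 16 hr before ATP read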)
# In short: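 Cytotoxicity is quantified via intracellular ATP (CellTiter-Glo luminescence) in doxycycline-induced CHO ROR response element-luciferase reporter cells treated with compound for 16 hr at 37 C, 5% CO2.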
# [31] = qHTS assay for small molecule agonists of the antioxidant response element (ARE) signaling pathway measured by Nrf2-dependant transcriptional activity - cell viability counter screen (AID 720653; active = well fitted curve in the direction sought with a large enough effect in the repeat runs; an effect the other way counts as inactive or inconclusive; also: potency is read from the fitted curve at half-maximal effect; as to max response: % is scaled to controls: 0 for no effect and ±100 for the full control effect); details: ARE-bla HepG2 viability, CellTiter-Glo ATP luminescence, 16 h; max response: hits give low values
# In short: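 Cytotoxicity counter screen: intracellular ATP quantified by CellTiter-Glo luminescence in the same ARE-bla HepG2 plates, after 16 h compound exposure and a 2 h beta-lactamase substrate step.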
# Chain of Peroxisome proliferator-activated receptor delta (Homo sapiens) (Q03181 whole entry, looked up): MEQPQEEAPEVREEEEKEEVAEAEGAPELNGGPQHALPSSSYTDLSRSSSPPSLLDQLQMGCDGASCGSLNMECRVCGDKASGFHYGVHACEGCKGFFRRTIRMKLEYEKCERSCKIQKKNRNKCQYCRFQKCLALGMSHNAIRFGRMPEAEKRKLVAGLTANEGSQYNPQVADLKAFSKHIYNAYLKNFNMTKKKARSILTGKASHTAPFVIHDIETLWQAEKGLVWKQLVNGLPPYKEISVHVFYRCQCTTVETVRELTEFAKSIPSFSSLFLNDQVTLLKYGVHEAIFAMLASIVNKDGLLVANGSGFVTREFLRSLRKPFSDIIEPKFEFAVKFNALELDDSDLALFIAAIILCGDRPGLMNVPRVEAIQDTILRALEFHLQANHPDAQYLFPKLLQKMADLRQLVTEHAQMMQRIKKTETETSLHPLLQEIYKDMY
# Chain of Nuclear receptor ROR-gamma (Homo sapiens) (P51449 whole entry, looked up): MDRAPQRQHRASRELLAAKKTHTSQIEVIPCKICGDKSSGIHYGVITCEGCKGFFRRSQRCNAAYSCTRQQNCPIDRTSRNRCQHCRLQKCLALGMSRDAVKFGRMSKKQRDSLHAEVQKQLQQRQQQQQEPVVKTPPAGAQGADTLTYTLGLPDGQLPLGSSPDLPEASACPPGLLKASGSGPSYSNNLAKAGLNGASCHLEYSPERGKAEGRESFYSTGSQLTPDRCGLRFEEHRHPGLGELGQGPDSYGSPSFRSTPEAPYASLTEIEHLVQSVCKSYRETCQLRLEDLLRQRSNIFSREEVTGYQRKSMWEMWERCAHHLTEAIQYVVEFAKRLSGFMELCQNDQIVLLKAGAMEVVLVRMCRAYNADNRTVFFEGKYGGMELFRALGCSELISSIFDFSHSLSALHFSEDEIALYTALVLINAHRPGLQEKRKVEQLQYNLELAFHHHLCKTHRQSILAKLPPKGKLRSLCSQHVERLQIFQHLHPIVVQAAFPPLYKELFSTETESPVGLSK
# Chain of Voltage-gated inwardly rectifying potassium channel KCNH2 (Homo sapiens) (Q12809 whole entry, looked up): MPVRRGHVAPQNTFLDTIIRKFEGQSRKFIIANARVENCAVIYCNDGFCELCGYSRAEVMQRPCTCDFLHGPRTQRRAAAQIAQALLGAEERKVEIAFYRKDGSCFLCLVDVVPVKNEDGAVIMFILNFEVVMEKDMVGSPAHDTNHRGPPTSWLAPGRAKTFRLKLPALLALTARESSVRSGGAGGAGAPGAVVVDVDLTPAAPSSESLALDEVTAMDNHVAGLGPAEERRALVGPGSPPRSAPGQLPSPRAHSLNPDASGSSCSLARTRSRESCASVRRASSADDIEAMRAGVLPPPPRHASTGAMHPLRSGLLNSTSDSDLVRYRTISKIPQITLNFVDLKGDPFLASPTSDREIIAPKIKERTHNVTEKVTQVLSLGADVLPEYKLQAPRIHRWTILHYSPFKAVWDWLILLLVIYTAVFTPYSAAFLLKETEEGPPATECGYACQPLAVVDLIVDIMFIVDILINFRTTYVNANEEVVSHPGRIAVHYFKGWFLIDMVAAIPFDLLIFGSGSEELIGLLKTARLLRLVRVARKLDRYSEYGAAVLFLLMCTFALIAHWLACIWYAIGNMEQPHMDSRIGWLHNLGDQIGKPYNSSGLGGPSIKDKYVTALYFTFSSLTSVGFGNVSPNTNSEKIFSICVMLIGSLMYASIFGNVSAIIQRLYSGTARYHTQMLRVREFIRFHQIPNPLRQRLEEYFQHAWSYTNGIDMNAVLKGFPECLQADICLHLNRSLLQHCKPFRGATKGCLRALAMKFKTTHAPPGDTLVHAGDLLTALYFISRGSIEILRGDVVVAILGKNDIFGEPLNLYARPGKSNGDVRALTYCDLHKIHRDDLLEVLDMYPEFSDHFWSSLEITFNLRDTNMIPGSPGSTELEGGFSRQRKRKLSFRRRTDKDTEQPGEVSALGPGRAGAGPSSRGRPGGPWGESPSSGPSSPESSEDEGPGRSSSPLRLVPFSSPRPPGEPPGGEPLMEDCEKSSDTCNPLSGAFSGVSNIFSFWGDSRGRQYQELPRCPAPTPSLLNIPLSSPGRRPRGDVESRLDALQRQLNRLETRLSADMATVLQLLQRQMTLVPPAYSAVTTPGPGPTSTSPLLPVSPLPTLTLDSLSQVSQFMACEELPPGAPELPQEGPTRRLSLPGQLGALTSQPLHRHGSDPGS
# Chain of Glucocorticoid receptor (Homo sapiens) (P04150 whole entry, looked up): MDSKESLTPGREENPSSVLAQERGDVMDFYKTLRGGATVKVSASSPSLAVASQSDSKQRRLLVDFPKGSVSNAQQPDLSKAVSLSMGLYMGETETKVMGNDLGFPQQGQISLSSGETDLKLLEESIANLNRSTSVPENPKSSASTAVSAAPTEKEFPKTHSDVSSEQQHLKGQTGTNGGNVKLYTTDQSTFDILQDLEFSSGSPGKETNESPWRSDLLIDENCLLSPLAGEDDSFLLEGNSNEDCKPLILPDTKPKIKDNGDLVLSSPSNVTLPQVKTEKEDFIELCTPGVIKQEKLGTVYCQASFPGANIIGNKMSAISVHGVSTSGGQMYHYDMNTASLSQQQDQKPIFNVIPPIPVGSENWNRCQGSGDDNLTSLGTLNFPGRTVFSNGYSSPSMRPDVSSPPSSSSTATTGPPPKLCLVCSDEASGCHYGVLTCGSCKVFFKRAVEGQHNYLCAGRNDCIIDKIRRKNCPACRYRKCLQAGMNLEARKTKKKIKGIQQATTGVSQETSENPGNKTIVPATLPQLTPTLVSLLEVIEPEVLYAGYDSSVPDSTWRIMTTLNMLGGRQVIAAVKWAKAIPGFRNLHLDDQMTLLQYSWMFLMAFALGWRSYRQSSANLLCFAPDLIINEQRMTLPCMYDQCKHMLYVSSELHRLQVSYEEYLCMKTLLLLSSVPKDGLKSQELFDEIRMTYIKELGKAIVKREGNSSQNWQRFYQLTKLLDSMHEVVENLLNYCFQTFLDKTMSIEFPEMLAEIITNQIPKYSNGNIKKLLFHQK
smiles,measurement,setting,value
ClC1=C(Cl)C(Cl)(Cl)C(Cl)=C1Cl,Potency,[1],5.01 µM (active)
same,Potency,[2],7.94 µM (active)
same,Potency,[3],6.31 µM (active)
same,Potency,[4],6.31 µM (active)
same,Potency,[5],3.98 µM (active)
same,Potency,[6],6.31 µM (active)
same,Potency,[7],6.31 µM (active)
same,Potency,[8],6.31 µM (active)
same,Potency,[9],5.01 µM (active)
same,Potency,[10],10 µM (active)
same,Potency,[11],6.31 µM (active)
same,Potency,[12],7.94 µM (active)
same,Potency,[13],3.16 µM (active)
same,Potency,[14],3.16 µM (active)
same,Potency,[15],6.31 µM (active)
same,Potency,[16],7.94 µM (active)
same,Potency,[17],6.31 µM (active)
same,Potency,[18],7.94 µM (active)
same,Potency,[19],7.94 µM (active)
same,Potency,[20],6.31 µM (active)
same,Potency,[21],3.16 µM (active)
same,Potency,[22],10 µM (active)
same,Potency,[23],inactive
same,outcome,[24],inactive
same,Potency,[25],22.4 µM (active)
same,Potency,[26],inactive
same,activation,[27],12.3%
same,Potency,[28],29.8 µM (active)
same,Potency,[29],13.3 µM (active)
same,Potency,[30],11.9 µM (active)
same,Potency,[31],35.5 µM (active)
same,max response,[31],-1.05%
